Measurements: paper PMC6212790, “How bacterial xenogeneic silencer rok distinguishes foreign from self DNA in its resident genome”
In all, about 33,000 sequences were measured (“e-score”: median about -0.037, highest 2% from about 0.34 on). The full list was thinned out, with the highest values kept by preference.

Biological target: T1, GST-Rok (full length) (Bacillus subtilis subsp. subtilis str. …, UniProt O34857 1-191)
T1 sequence: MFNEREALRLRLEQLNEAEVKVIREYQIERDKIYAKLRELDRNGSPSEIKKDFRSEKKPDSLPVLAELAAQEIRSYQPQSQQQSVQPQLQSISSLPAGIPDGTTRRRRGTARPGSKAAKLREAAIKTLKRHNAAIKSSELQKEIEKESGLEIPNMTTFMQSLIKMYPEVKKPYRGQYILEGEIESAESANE
Experiment: protein binding microarray; Rok is a gene silencer of Bacillus subtilis; high values mean tight binding
Details: protein: recombinant; tags: GST (pTH5325, pDEST15-Magic modified); dsDNA, one strand shown
Procedure, shortened: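 Each has a 25-mer constant primer and a 35-mer variable part from a de Bruijn sequence of order 10, covering every non-palindromic 8-mer at least 32 times (palindromic 16). Preference for each 8-mer is given as a rank-based, unitless enrichment score (E-score). Its range runs from 0.5 (most favored) to −0.5 (most disfavored).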

Point of comparison: CGCTACTA, binding signal 0.28 E-score. Against it:
- TAATAGGA — lower, 0.202 E-score
- AAACCTAA — lower, 0.124 E-score
- ATAACTTA — lower, 0.265 E-score
- ACCGATAC — lower, 0.117 E-score
- ACCGATAG — lower, 0.0776 E-score
- ACCGATAT — higher, 0.338 E-score
- AATATCTA — higher, 0.392 E-score
- GATATCTA — higher, 0.4 E-score
- AATATCTC — lower, 0.203 E-score
- CATATCTA — higher, 0.293 E-score
- GATATCAA — lower, 0.208 E-score
- AATATCTG — lower, 0.268 E-score
- AATCGGAA — lower, 0.0335 E-score
- CCTAGTCG — lower, -0.13 E-score
- AACCACCT — lower, -0.126 E-score
- TCACAGAA — lower, 0.0426 E-score
- GACCAAGA — lower, 0.0064 E-score
- AAGCCTCT — lower, -0.124 E-score
- CCCTACTA — lower, -0.0153 E-score
- AACTACGG — lower, 0.204 E-score
- CACTACTG — lower, -0.0214 E-score
- CACTACGA — lower, 0.174 E-score
- AACTACGC — lower, 0.201 E-score
- CACTACTA — higher, 0.354 E-score
- AACTACTG — higher, 0.436 E-score
- AGCTACTG — higher, 0.294 E-score
- ACCTACTA — higher, 0.372 E-score
- ACCTACTG — higher, 0.295 E-score
- CACTACTC — lower, 0.00906 E-score
- AACTACTC — higher, 0.381 E-score
- ATGCCGCA — lower, -0.0383 E-score
- CTTCGCCA — lower, -0.129 E-score
- CCACTGCC — lower, -0.199 E-score
- CTATAAGC — lower, 0.113 E-score
- ATATGGAG — lower, 0.202 E-score
- GCGTGAAC — lower, 0.00198 E-score
- TAAGCTGA — lower, -0.0981 E-score
- AGGGTACG — lower, -0.168 E-score
- CCGCTAGG — lower, -0.19 E-score
- GGCTTTAC — lower, 0.00573 E-score
- GCAAATCA — lower, 0.0652 E-score
- TATTGAAA — lower, 0.0126 E-score
- GACTACTA — higher, 0.34 E-score
- AGCTACTA — higher, 0.291 E-score
- TACTACGA — lower, 0.275 E-score
- AACTACGA — higher, 0.292 E-score
- AACTACTT — higher, 0.418 E-score
- TACTACTA — higher, 0.428 E-score
- AACTACGT — higher, 0.306 E-score
- GACTACTC — lower, 0.132 E-score
- AACTACTA — higher, 0.474 E-score
- GACTACGA — lower, 0.079 E-score
- AACAACTT — lower, 0.174 E-score
- ATGTCGGC — lower, 0.0255 E-score
- ATGCATTG — lower, 0.0725 E-score
- GTCCGCAA — lower, -0.0703 E-score
- TCAAGCAA — lower, -0.0617 E-score
- CCCGATAC — lower, 0.00567 E-score
- CCATCCGC — lower, -0.114 E-score
- ACGGCTTA — lower, -0.0338 E-score
- AGATAATG — lower, 0.225 E-score
- CACGTATG — lower, 0.0605 E-score
- TCCCCAAA — lower, -0.169 E-score
- CCCTTTTA — lower, -0.102 E-score
- GCTTTTTA — lower, 0.157 E-score
- AGATTTCA — lower, 0.0391 E-score
- AACATAAG — lower, 0.23 E-score
- GCTTTCTA — lower, 0.224 E-score
- CTATCCTA — lower, 0.0781 E-score
- ATATCCTA — higher, 0.36 E-score
- GTATCCTA — lower, 0.13 E-score
- GAATGGCC — lower, -0.15 E-score
- CATTTGCG — lower, -0.059 E-score
- AAATATAA — lower, 0.253 E-score
- AAAAATAT — higher, 0.319 E-score
- CAATATAA — lower, 0.213 E-score
- AAATACAT — higher, 0.348 E-score
- AAATATAC — higher, 0.376 E-score
- CAATATAC — higher, 0.34 E-score
- AAATATAT — higher, 0.429 E-score
- AAATATAG — higher, 0.317 E-score
- GAATATAC — higher, 0.306 E-score
- AAATACAG — lower, 0.264 E-score
- AAATACAC — lower, 0.216 E-score
- AGGAAGTG — lower, -0.139 E-score
